Records with an inconclusive call do not appear. A call without a number means that no potency is given here. The source made the active and inactive calls. Calls follow the shape of the dose curve; as a rule, active = well fitted inhibition curve with a large enough effect in the repeat runs; inconclusive = weak or mixed curves; inactive = no such curve, though single readings can be large or run the other way.
Biological target: Cytochrome P450 2D6 (Homo sapiens) (UniProt P10635)
Assay: Cytochrome P450 Family 2 Subfamily D Member 6 (CYP2D6) small molecule antagonists: luciferase reporter qHTS assay (AID 1671196); also: nearly all actives have a fitted effect of over 50% in size
Details: P450-Glo CYP2D6 enzyme assay, luciferin luminescence, 1 h; series mostly up to 115 µM
Excerpt: U.S. Tox21 Program National Center for Advancing Translational Sciences [NCATS] U.S. Environmental Protection Agency [EPA] National Institutes of Environmental Health Sciences [NIEHS] National Toxicology Program [NTP] U.S. Food and Drug Administration [FDA] Tox21 Assay Overview: Cytochrome P450 (CYP) enzymes are membrane-bound hemeproteins that play a key role in metabolism of drugs and xenobiotics. Evaluation of the effect of chemicals on CYP isozymes is useful to minimize the adverse drug reactions and toxicities in drug development process. Tox21 chemicals were tested for their effect on CYP enzyme activities by using P450-Glo (TM) screening systems (Promega Corporation, Madison, WI). These systems provide a luminescent method containing proluciferin substrates and are converted to luciferin products by CYP isozymes. The luciferin products formed are detected with a luciferin detection reagent, and the amount of light produced is proportional to CYP activity. P450-Glo (TM) CYP2D6 screening system (Catalog. No. V9890) was used to detect the compounds that interfere in CYP2D6 activity.
Tox21 Assay Protocol Summary: Two ul of enzyme-substrate mix was dispensed into medium binding white/solid 1536-well plates (Greiner Bio-One North America Inc., Monroe, NC) using a BioRaptr Flying Reagent Dispenser (FRD, Beckman Coulter, Brea, CA). […] The assay plates were incubated at room temperature for 10 min. Then 2 ul of NADPH regeneration solution was added to each well of the assay plates using an FRD and incubated at room temperature for 1 h. The reaction was stopped by adding 4 ul of detection reagent using an FRD and after 20 min incubation at room temperature the luminescence signal was measured using a ViewLux plate reader (Perkin Elmer, Shelton, CT). Data were expressed as relative luminescence units.
Potency is read from the fitted curve at half-maximal effect.

Sequence of Cytochrome P450 2D6 (Homo sapiens) (P10635 whole entry, looked up): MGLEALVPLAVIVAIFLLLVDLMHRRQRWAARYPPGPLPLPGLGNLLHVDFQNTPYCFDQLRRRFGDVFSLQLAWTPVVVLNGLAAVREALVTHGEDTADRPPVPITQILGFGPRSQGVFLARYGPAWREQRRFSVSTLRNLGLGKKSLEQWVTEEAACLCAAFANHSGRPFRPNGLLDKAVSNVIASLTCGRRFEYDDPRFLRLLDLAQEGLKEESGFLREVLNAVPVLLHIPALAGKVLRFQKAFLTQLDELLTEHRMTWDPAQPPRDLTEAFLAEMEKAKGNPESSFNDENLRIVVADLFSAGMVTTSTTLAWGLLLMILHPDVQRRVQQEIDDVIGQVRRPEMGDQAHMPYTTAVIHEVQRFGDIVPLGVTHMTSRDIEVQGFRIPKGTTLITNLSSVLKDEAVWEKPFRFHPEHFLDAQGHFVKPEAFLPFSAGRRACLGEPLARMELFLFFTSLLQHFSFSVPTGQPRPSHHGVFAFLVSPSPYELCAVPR

Question: How did the Potency turn out when `CC(C)(CO)[C@@H](O)C(=O)NCCC(=O)O` was run?
Answer: inactive

Question: Which Potency does the source give for `COc1ccccc1OCC(O)COC(N)=O` (stereo not given) here?
Answer: inactive

Question: How did the Potency turn out when `COc1cc(N)c(Cl)cc1C(=O)NC1CCN(Cc2ccccc2)CC1` was run?
Answer: 0.0309 µM (active)

Question: For `CN(CCCN1c2ccccc2CCc2ccccc21)CC(=O)c1ccc(Cl)cc1`, which Potency is on record?
Answer: 7.76 µM (active)

Question: `CCN1CC(CCN2CCOCC2)C(c2ccccc2)(c2ccccc2)C1=O` (stereo not given) was tested. Which Potency did it give?
Answer: 1.23 µM (active)

Question: How did the Potency turn out when `Cc1ccc(C(C)C)cc1O` was run?
Answer: inactive

Question: How did the Potency turn out when `CC/C=C\CCOC(=O)C(C)C` was run?
Answer: inactive

Question: With `COc1nc(C)nc(NC(=O)NS(=O)(=O)c2ccccc2OCCCl)n1` as the compound, how does the Potency read?
Answer: inactive

Question: For `CCOc1ccc2nc(N)sc2c1`, which Potency is on record?
Answer: 39.6 µM (active)

Question: Which Potency does the source give for `CC(C)(C)C1CCCCC1=O` (stereo not given) here?
Answer: inactive

Question: For `CCOC(=O)NCCC[Si](OCC)(OCC)OCC`, which Potency is on record?
Answer: inactive

Question: For `CC1CN(c2ccccc2)NC1=O` (stereo not given), which Potency is on record?
Answer: 31.7 µM (active)

Question: `CC(C)(C)c1cccc(O)c1` was tested. Which Potency did it give?
Answer: inactive

Question: Which Potency does the source give for `OCc1c2ccccc2cc2ccccc12` here?
Answer: inactive

Question: For `CCOc1ccccc1N`, which Potency is on record?
Answer: 3.53 µM (active)

Question: For `COc1ccccc1N1CCN(CCCNc2cc(=O)n(C)c(=O)n2C)CC1`, which Potency is on record?
Answer: 11 µM (active)

Question: `CC1=CC(=O)CC(C)(C)C1=O` was tested. Which Potency did it give?
Answer: inactive

Question: How did the Potency turn out when `NS(=O)(=O)c1cc(-c2nn[nH]n2)c(NCc2cccs2)cc1Cl` was run?
Answer: inactive

Question: For `Cc1c(C(=O)NCCO)[n+](=O)c2ccccc2n1[O-]`, which Potency is on record?
Answer: inactive

Question: For `CC(C)CC(=O)OCc1ccccc1`, which Potency is on record?
Answer: inactive

Question: For `CC(C)c1ccccc1`, which Potency is on record?
Answer: inactive

Question: `CC(C)C(=O)OC/C=C/c1ccccc1` was tested. Which Potency did it give?
Answer: inactive

Question: `CCCOCCC` was tested. Which Potency did it give?
Answer: inactive

Question: `C=CCCC=C` was tested. Which Potency did it give?
Answer: inactive

Question: For `CC(C)C1=CC2=CC[C@@H]3[C@](C)(CCC[C@@]3(C)C(=O)O)[C@H]2CC1`, which Potency is on record?
Answer: inactive

Question: How did the Potency turn out when `CN1C(=O)CC(c2ccccc2)C1=O` (stereo not given) was run?
Answer: inactive

Question: With `COC(=O)N[C@H](C(=O)N[C@@H](Cc1ccccc1)[C@@H](O)CN(Cc1ccc(-c2ccccn2)cc1)NC(=O)[C@@H](NC(=O)OC)C(C)(C)C)C(C)(C)C` as the compound, how does the Potency read?
Answer: inactive

Question: `O=C1CCCCCCCCCCC(=O)OCCO1` was tested. Which Potency did it give?
Answer: inactive

Question: How did the Potency turn out when `O=Cc1ccc(F)c(Br)c1` was run?
Answer: inactive

Question: `C=CC1CO1` (stereo not given) was tested. Which Potency did it give?
Answer: inactive

Question: With `ICCc1ccccc1` as the compound, how does the Potency read?
Answer: 6.95 µM (active)

Question: How did the Potency turn out when `CCOC(=O)[C@H](CCc1ccccc1)N[C@@H](C)C(=O)N1Cc2cc(OC)c(OC)cc2C[C@H]1C(=O)O` was run?
Answer: inactive

Question: For `NC(=O)Cc1cccc(C(=O)c2ccccc2)c1N`, which Potency is on record?
Answer: inactive

Question: `CCOC(=O)CS` was tested. Which Potency did it give?
Answer: inactive

Question: Which Potency does the source give for `CC(C)CCCCCCc1ccc(OCCOCCO)cc1` here?
Answer: inactive

Question: `CCCCCCCCCC/C=C/C#N` was tested. Which Potency did it give?
Answer: inactive

Question: How did the Potency turn out when `CCc1cc(Cl)c(OC)c(C(=O)NC[C@@H]2CCCN2CC)c1O` was run?
Answer: 0.617 µM (active)

Question: Which Potency does the source give for `Nc1ccc(Oc2ccc(N)c(N)c2)cc1` here?
Answer: 5.64 µM (active)

Question: With `CCCCc1ccc2nc(NC(=O)OC)[nH]c2c1` as the compound, how does the Potency read?
Answer: inactive

Question: `C=CCCCCCCCCO` was tested. Which Potency did it give?
Answer: inactive

Reference: PubChem BioAssay (Tox21)
